Bioassay records: PubChem BioAssay, several laboratories
Sampled rows, rich in hits. Any-hit rate of the full collection: about 6.2%.
NTR1 agonist: NTR1 (human) agonism; P30989; NTR1-U2OS beta-arrestin-GFP spot imaging, agonist mode; activation, % at 20 µM; 330,000 tested, 0.17% active; AID 493036;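 active = activation at or above 40% of the spot to cytoplasm intensity ratio, with at least 20 cells analyzed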;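 note: 0% = DMSO without peptide and 100% = 100 nM NTR1 peptide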
AI-2 QS mod: Vibrio harveyi AI-2 quorum sensing modulation. Vibrio harveyi JMH597 AI-2 luminescence/OD600 ratio, 9 h; hits give low values; strain lacks LuxN and CqsS sensors; 0 = neutral-control median. activity change, % at 7.5 µM. 300,000 tested, 0.4% active. AID 2094; in the data active = activity change below about -75%, passing the limit was not always enough;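 note: luminescence divided by OD600 gain over 9 h not by final OD600 alone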
Mot1-301 SUMO: blocks SUMOylation pathway, rescuing yeast Mot1-301 growth | S. cerevisiae Mot1-301 growth rescue, ATP luminescence, 38.5C; percent above DMSO median, 100 means doubled | growth rescue, % at 18.8 µM | 320,000 tested, 1% active | AID 2716;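 active = every valid replicate shows activation above 250% relative to neutral control wells; inactive = the rest, any valid replicate at or below 250%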;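 note: OY570 slx delta 5 strain wells were the positive control but not used for scaling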
AHR activator: activators of human aryl hydrocarbon receptor; P35869; AHR-responsive luciferase reporter cells, luminescence; activation, % at 5 µM; 320,000 tested, 2.5% active; AID 2796; in the data active = activation above about 47%;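 note: 0% = vehicle wells and 100% = reference agonist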
Target sequence (P35869 whole entry, looked up): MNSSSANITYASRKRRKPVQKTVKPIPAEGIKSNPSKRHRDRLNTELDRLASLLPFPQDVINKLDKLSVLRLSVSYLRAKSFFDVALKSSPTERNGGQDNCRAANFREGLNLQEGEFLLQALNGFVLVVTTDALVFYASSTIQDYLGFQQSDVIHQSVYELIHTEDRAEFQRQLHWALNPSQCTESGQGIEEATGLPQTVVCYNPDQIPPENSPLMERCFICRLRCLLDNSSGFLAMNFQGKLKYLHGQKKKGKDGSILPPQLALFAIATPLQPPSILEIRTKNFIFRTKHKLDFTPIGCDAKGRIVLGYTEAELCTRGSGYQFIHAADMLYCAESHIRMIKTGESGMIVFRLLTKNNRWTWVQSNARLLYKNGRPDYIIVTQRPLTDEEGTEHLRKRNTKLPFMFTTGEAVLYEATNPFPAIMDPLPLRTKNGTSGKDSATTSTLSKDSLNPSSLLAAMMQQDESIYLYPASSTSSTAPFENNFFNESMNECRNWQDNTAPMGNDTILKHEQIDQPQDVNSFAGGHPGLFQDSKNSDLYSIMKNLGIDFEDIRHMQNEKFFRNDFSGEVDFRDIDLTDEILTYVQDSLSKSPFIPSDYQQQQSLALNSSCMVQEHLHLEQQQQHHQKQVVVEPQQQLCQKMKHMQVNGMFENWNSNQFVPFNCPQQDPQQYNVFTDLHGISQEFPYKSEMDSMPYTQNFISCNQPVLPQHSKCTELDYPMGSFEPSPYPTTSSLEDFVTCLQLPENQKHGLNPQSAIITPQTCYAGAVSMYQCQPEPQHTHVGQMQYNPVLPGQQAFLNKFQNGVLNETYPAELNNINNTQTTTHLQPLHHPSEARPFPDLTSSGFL
Cardio protect: modulators protecting cardiomyocytes from myocardial damage. H9c2 cardiomyocytes, H2O2 injury protection, ATPLite, 2 h. protection from H2O2 cell death, % at 20 µM. 360,000 tested, 0.63% active;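 active = compounds giving at least 50% protection of heart cells from peroxide-induced death in the single-dose screen, raw or plate-pattern-corrected value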;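 note: 0% = DMSO wells with peroxide and 100% = DMSO wells without peroxide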
NR3A LBD binder: modulates the human NR3A ligand-binding domain; NR3A LBD differential scanning fluorimetry, Tm shift; 0% = protein alone, 100% = glycine-bound protein; Tm shift relative to glycine control, % at 25 µM; 340,000 tested, 2.5% active; AID 1259313;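 active = melting temperature shift of at least 10% of the positive control shift, at one fixed dose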
Active calls of the source: *.

Screening N#CC(C#N)=C(Nc1ccc(F)cc1)SCc1cccc(Br)c1 returned AI-2 QS mod -4, Mot1-301 SUMO -18, AHR activator 1, Cardio protect -17 and NR3A LBD binder 25*.
Cc1ccc(Nc2c(-c3ccc(N(C)C)cc3)nc3ncccn23)cc1 was read as NTR1 agonist -1, AI-2 QS mod 21, Mot1-301 SUMO 328*, AHR activator 11, Cardio protect -4 and NR3A LBD binder 0.
For CN(C)c1cccc(F)c1C(=O)NC(=O)Nc1ccc(Cl)cc1 the results were Cardio protect -4 and NR3A LBD binder 11*.
Screening C=CCc1cccc(/C=N/NC(=O)CCCNc2ccc(C)cc2)c1O returned AI-2 QS mod -7, Mot1-301 SUMO 12, AHR activator 3, Cardio protect 49 and NR3A LBD binder 12*.
Screening COc1cccc(-c2cccc(-c3nc(C(=O)NCCCN4CCOCC4)cc4c3[C@H](CCO)N(S(=O)C(C)(C)C)C4)c2)c1 (stereo partly drawn) returned Cardio protect 26.
For CN(c1ccc(Cl)cc1)c1cc2c(c3c1ccn3C)C1CCC2O1 (stereo not drawn) the results were Cardio protect -4.
COC(=O)[C@@]12CCCN1[C@H](c1ccc(-c3ccccc3)cc1)[C@@H]1C(=O)N(C)C(=O)[C@@H]12 was read as NTR1 agonist 4, AI-2 QS mod 1, Mot1-301 SUMO 242, AHR activator 8, Cardio protect -1 and NR3A LBD binder 2.
COCCC(=O)N1CCC(Oc2ccc(C(=O)N3CCCCC3CCO)cc2)CC1 (stereo not drawn) was read as NTR1 agonist 0, AI-2 QS mod 17, Mot1-301 SUMO -7, AHR activator -2, Cardio protect -2 and NR3A LBD binder 0.
CCCNC(=O)C(Cc1ccc(F)cc1)NC(=O)c1ccccc1 (stereo not drawn) was read as NTR1 agonist 1, Mot1-301 SUMO -20, AHR activator 2, Cardio protect 1 and NR3A LBD binder -1.
CC(=O)Nc1cc(-c2cccc(N)c2)cn2c(-c3ccc(C(C)=O)cc3)cnc12 was read as Cardio protect 39.
Nc1ccccc1-n1cccc1 was read as NTR1 agonist 1, AI-2 QS mod 12, Mot1-301 SUMO 315*, AHR activator 56*, Cardio protect 4 and NR3A LBD binder 0.
`Cc1cc(C)n(-c2ccc3cccc(NS(C)(=O)=O)c3n2)n1` gave NTR1 agonist -2, AI-2 QS mod 19, Mot1-301 SUMO -15, AHR activator 1, Cardio protect 88* and NR3A LBD binder -2.
For CCCOc1ccc(-c2nc(C#N)c(N3CCC(C(N)=O)CC3)o2)cc1 the results were NTR1 agonist 2, AI-2 QS mod 35, Mot1-301 SUMO -16, AHR activator 5, Cardio protect 4 and NR3A LBD binder 2.
`COc1cc(OC)cc(C(=O)NNC(=O)CCc2nc3ccccc3c(=O)[nH]2)c1` gave NTR1 agonist 0, Mot1-301 SUMO -12, AHR activator 13, Cardio protect 56* and NR3A LBD binder -1.
For COc1ccc(S(=O)(=O)N2CCCCC2)cc1C(=O)N1CCCCCC1 the results were NTR1 agonist 0, AI-2 QS mod 11, Mot1-301 SUMO 120, AHR activator -5, Cardio protect 0 and NR3A LBD binder 4.
For Cc1ccc(-n2c(SCC(=O)NCc3ccco3)nc3c(sc4ccccc43)c2=O)cc1 the results were NTR1 agonist 13, AI-2 QS mod 6, Mot1-301 SUMO -6, AHR activator 3, Cardio protect 2 and NR3A LBD binder 10*.
Screening CN(C)C(=S)Oc1ccccc1C1(C)OCCO1 returned Cardio protect 2.
For CCCOCC(O)CC(Cc1ccccc1)C(=O)NN (stereo not drawn) the results were NTR1 agonist 2, AI-2 QS mod 16, Mot1-301 SUMO 2, AHR activator 4, Cardio protect 4 and NR3A LBD binder 0.
Cc1cccc(NC(=O)CN2CCN(C(=O)c3cnn(Cc4ccccc4)c3)CC2)c1C was read as NTR1 agonist 0, Mot1-301 SUMO -15, AHR activator 2, Cardio protect 4 and NR3A LBD binder 0.
COc1ccc(-c2nc(NC(=O)c3ccc(OCC(=O)N4CCOCC4)c(OC)c3)sc2C)cc1 was read as NTR1 agonist 4, AI-2 QS mod 33, Mot1-301 SUMO 2, AHR activator 1, Cardio protect 62* and NR3A LBD binder -25.
For Cn1c(=N)n(CC(=O)c2ccc(Cl)c(Cl)c2)c2ccccc21 the results were NTR1 agonist 1, AI-2 QS mod 13, Mot1-301 SUMO 47, AHR activator 54*, Cardio protect -21 and NR3A LBD binder -1.
For CCN(CC(=O)NC(C)C)Cc1nc2sc3c(c2c(=O)[nH]1)CCC3 the results were NTR1 agonist 1, AI-2 QS mod 1, Mot1-301 SUMO 1, AHR activator 12, Cardio protect 64* and NR3A LBD binder -1.
CCOC(=O)c1ccc(Nc2nc(C(=O)OCC)nc3ccccc23)cc1 was read as NTR1 agonist 8, AI-2 QS mod 20, Mot1-301 SUMO 9, AHR activator 5, Cardio protect 41 and NR3A LBD binder -2.
Screening CCn1c(=S)sc2c(=O)n(CC(=O)Nc3ccc(Cl)cc3)c(C)nc21 returned NTR1 agonist 10, AI-2 QS mod 17, Mot1-301 SUMO 11, AHR activator 8, Cardio protect -7 and NR3A LBD binder 15*.
`COc1ccc2[nH]c3c(=O)n(N)c(C)nc3c2c1` gave NTR1 agonist -1, AI-2 QS mod 16, Mot1-301 SUMO -1, AHR activator 41, Cardio protect 3 and NR3A LBD binder -2.
COc1ccccc1-c1ccc2c(c1)C(C)(Cc1ccc(F)c(Cl)c1)C(=O)N2 (stereo not drawn) was read as Cardio protect -30.
For COc1ccc(OC)c(NC(=O)CCC(=O)Nc2nnc(C(C)C)s2)c1 the results were NTR1 agonist 0, AI-2 QS mod 8, Mot1-301 SUMO -12, AHR activator 4, Cardio protect -1 and NR3A LBD binder 0.
For CC(/C=N\Nc1nnc2c(n1)[nH]c1c(C)cccc12)=C\c1ccco1 the results were NTR1 agonist 2, AI-2 QS mod 12, Mot1-301 SUMO 7, AHR activator 57*, Cardio protect 19 and NR3A LBD binder -2.
